Screen size: about 5,500 compounds; about 2,000 (36%) were called active. Another 18% or so got no clear call; they are omitted. Cut-off read from the data, not from the text of the source: active = normalized growth mostly below about 0.91 (no sharp cut-off); inconclusive = no clear call, values can overlap the other calls; inactive = mostly above about 0.92. The list shows a part of the results.
Assay: chemical genetic growth profiling, strain panel (AID 1159580);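 note: tested at 20 µM; growth read once vehicle control cultures reached saturation at 30 °C; 1 = growth at the plate median or of vehicle wells; lower values mean less growth of the strain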
Conditions: growth OD

Measured: normalized growth

C1N2CN3CN1CN(C2)C3
inactive: S. cerevisiae deletion strains, locus YJR075W, strain HOC1, active compounds read low 0.986 | S. cerevisiae deletion strains, locus YKL068W, active compounds read low 0.976 | S. cerevisiae deletion strains, locus YKL085W, strain MDH1 (second series), active compounds read low 0.987 | S. cerevisiae deletion strains, locus YKL085W, strain MDH1, active compounds read low 0.987 | S. cerevisiae deletion strains, locus YKL160W, strain elf1, active compounds read low 0.973 | S. cerevisiae deletion strains, locus YKL190W, strain CNB1, active compounds read low 0.98 | S. cerevisiae deletion strains, locus YKR001C, strain vps1, active compounds read low 0.965 | S. cerevisiae deletion strains, locus YKR026C, strain gcn3, active compounds read low 0.997 | S. cerevisiae deletion strains, locus YKR091W, strain srl3, active compounds read low 0.985 | S. cerevisiae deletion strains, locus YLL001W, strain dnm1, active compounds read low 0.93 | S. cerevisiae deletion strains, locus YLL026W, active compounds read low 0.993 | S. cerevisiae deletion strains, locus YLL041C, strain sdh2, active compounds read low 0.983 | S. cerevisiae deletion strains, locus YLR027C, strain aat2, active compounds read low 0.996 | S. cerevisiae deletion strains, locus YLR039C, strain RIC1, active compounds read low 0.899 | S. cerevisiae deletion strains, locus YLR058C, strain SHM2, active compounds read low 0.976 | S. cerevisiae deletion strains, locus YLR102C, strain apc9, active compounds read low 0.968 | S. cerevisiae deletion strains, locus YLR113W, strain HOG1, active compounds read low 0.906 | S. cerevisiae deletion strains, locus YLR221C, strain rsa3, active compounds read low 0.965 | S. cerevisiae deletion strains, locus YLR258W, strain gsy2, active compounds read low 0.994 | S. cerevisiae deletion strains, locus YLR262C, strain YPT6 (second series), active compounds read low 0.959 | S. cerevisiae deletion strains, locus YLR262C, strain YPT6, active compounds read low 0.889 | S. cerevisiae deletion strains, locus YLR268W, strain sec22, active compounds read low 0.957 | S. cerevisiae deletion strains, locus YLR320W, strain mms22, active compounds read low 0.961 | S. cerevisiae deletion strains, locus YLR330W, strain CHS5, active compounds read low 0.985 | S. cerevisiae deletion strains, locus YLR342W, strain FKS1 (second series), active compounds read low 0.991 | S. cerevisiae deletion strains, locus YLR342W, strain FKS1, active compounds read low 0.982 | S. cerevisiae deletion strains, locus YLR357W, strain rsc2, active compounds read low 0.971 | S. cerevisiae deletion strains, locus YLR370C, strain arc18, active compounds read low 0.988 | S. cerevisiae deletion strains, locus YLR371W, strain rom2, active compounds read low 0.98 | S. cerevisiae deletion strains, locus YLR384C, strain iki3, active compounds read low 0.989 | S. cerevisiae deletion strains, locus YLR418C, strain cdc73, active compounds read low 0.934 | S. cerevisiae deletion strains, locus YML016C, strain PPZ1, active compounds read low 0.983 | S. cerevisiae deletion strains, locus YML032C, strain rad52, active compounds read low 0.932 | S. cerevisiae deletion strains, locus YML120C, strain ndi1, active compounds read low 0.967 | S. cerevisiae deletion strains, locus YML124C, strain tub3, active compounds read low 0.982 | S. cerevisiae deletion strains, locus YMR058W, strain fet3, active compounds read low 0.998 | S. cerevisiae deletion strains, locus YMR078C, strain ctf18, active compounds read low 0.947 | S. cerevisiae deletion strains, locus YMR125W, strain sto1, active compounds read low 0.975 | S. cerevisiae deletion strains, locus YMR129W, active compounds read low 0.992 | S. cerevisiae deletion strains, locus YMR205C, strain PFK2, active compounds read low 0.959 | S. cerevisiae deletion strains, locus YMR223W, strain ubp8, active compounds read low 0.966 | S. cerevisiae deletion strains, locus YMR231W, strain pep5, active compounds read low 0.992 | S. cerevisiae deletion strains, locus YMR263W, strain SAP30, active compounds read low 0.97 | S. cerevisiae deletion strains, locus YMR307W, strain GAS1, active compounds read low 0.994 | S. cerevisiae deletion strains, locus YNL067W, strain RPL9B, active compounds read low 0.966 | S. cerevisiae deletion strains, locus YNL071W, strain lat1, active compounds read low 0.973 | S. cerevisiae deletion strains, locus YNL128W, strain TEP1, active compounds read low 0.981 | S. cerevisiae deletion strains, locus YNL153C, strain GIM3, active compounds read low 0.968 | S. cerevisiae deletion strains, locus YNL183C, strain NPR1, active compounds read low 0.972 | S. cerevisiae deletion strains, locus YNL209W, strain ssb2, active compounds read low 0.986 | S. cerevisiae deletion strains, locus YNL233W, strain BNI4, active compounds read low 0.99 | S. cerevisiae deletion strains, locus YNL248C, strain rpa49, active compounds read low 0.982 | S. cerevisiae deletion strains, locus YNL271C, strain bni1, active compounds read low 0.959 | S. cerevisiae deletion strains, locus YNL298W, strain CLA4, active compounds read low 0.923 | S. cerevisiae deletion strains, locus YNL307C, strain MCK1, active compounds read low 0.989 | S. cerevisiae deletion strains, locus YNL322C, strain KRE1 (second series), active compounds read low 0.983 | S. cerevisiae deletion strains, locus YNL322C, strain KRE1, active compounds read low 0.982 | S. cerevisiae deletion strains, locus YNR049C, strain mso1, active compounds read low 0.994 | S. cerevisiae deletion strains, locus YNR052C, strain pop2, active compounds read low 0.956 | S. cerevisiae deletion strains, locus YOL006C, strain TOP1, active compounds read low 0.931 | S. cerevisiae deletion strains, locus YOL012C, strain htz1 1.62 | S. cerevisiae deletion strains, locus YOL147C, strain pex11, active compounds read low 0.98 | S. cerevisiae deletion strains, locus YOR001W, strain rrp6, active compounds read low 1.01 | S. cerevisiae deletion strains, locus YOR061W, strain CKA2, active compounds read low 0.957 | S. cerevisiae deletion strains, locus YOR069W, strain VPS5, active compounds read low 0.998 | S. cerevisiae deletion strains, locus YOR070C, strain gyp1, active compounds read low 0.992 | S. cerevisiae deletion strains, locus YOR080W, strain dia2, active compounds read low 0.994 | S. cerevisiae deletion strains, locus YOR083W, strain WHI5, active compounds read low 0.961 | S. cerevisiae deletion strains, locus YOR106W, strain vam3, active compounds read low 0.986 | S. cerevisiae deletion strains, locus YOR136W, strain idh2, active compounds read low 0.989 | S. cerevisiae deletion strains, locus YOR144C, strain elg1, active compounds read low 0.984 | S. cerevisiae deletion strains, locus YOR184W, strain ser1, active compounds read low 1.02 | S. cerevisiae deletion strains, locus YOR265W, strain rbl2, active compounds read low 0.993 | S. cerevisiae deletion strains, locus YOR270C, strain vph1, active compounds read low 0.958 | S. cerevisiae deletion strains, locus YOR290C, strain snf2, active compounds read low 0.914 | S. cerevisiae deletion strains, locus YOR316C, strain cot1, active compounds read low 0.968 | S. cerevisiae deletion strains, locus YPL051W, strain arl3, active compounds read low 0.984 | S. cerevisiae deletion strains, locus YPL055C, strain LGE1, active compounds read low 0.977 | S. cerevisiae deletion strains, locus YPL078C, strain atp4, active compounds read low 0.965 | S. cerevisiae deletion strains, locus YPL106C, strain sse1, active compounds read low 0.967 | S. cerevisiae deletion strains, locus YPL240C, strain hsp82, active compounds read low 0.993 | S. cerevisiae deletion strains, locus YPL256C, strain CLN2, active compounds read low 0.948 | S. cerevisiae deletion strains, locus YPR119W, strain clb2, active compounds read low 0.983 | S. cerevisiae deletion strains, locus YPR141C, strain kar3, active compounds read low 0.95 | S. cerevisiae deletion strains, locus YPR163C, strain tif3, active compounds read low 0.984 | S. cerevisiae deletion strains, locus YPR167C, strain met16, active compounds read low 0.978 | S. cerevisiae deletion strains, strain wtn01, active compounds read low 0.959 | S. cerevisiae strains, strain wild type, active compounds read low 0.989
active: S. cerevisiae deletion strains, locus YKL009W, strain mrt4, active compounds read low 0.834 | S. cerevisiae deletion strains, locus YNL250W, strain rad50, active compounds read low 0.834 | S. cerevisiae deletion strains, locus YOR231W, strain MKK1, active compounds read low 0.794 | S. cerevisiae deletion strains, locus YPL241C, strain CIN2, active compounds read low 1.08 [resistant]

From PubChem BioAssay AID1159580 (chemical genetic matrix, 2015)
